Measured values from PubChem BioAssay (NCI).
This is part of a sample that, as a whole, favours compounds with a hit. Of some 83,000 tested, about 20% had one in any assay.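 The endpoint reported here, percent growth, reads 100 for growth as untreated, 0 for no net growth and -100 for all cells dead.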 Unmarked numbers belong to inactive results. Active and inactive are the calls of the source. The calls were made as follows: active = growth percent below 10; inactive = the rest.

Experiments:
Assay in all cases: NCI-60 one-dose screen, 48 h (100 = growth as untreated, 0 = no growth, -100 = all killed)
Settings in all cases: 10 µM unless noted
HCT-15 colon = system: HCT-15 colon
HT29 colon = system: HT29 colon
SNB-19 CNS = system: SNB-19 CNS
U251 CNS = system: U251 CNS
PC-3 prostate = system: PC-3 prostate
SK-MEL-5 melanoma = system: SK-MEL-5 melanoma
UACC-62 melanoma = system: UACC-62 melanoma
SK-MEL-28 melanoma = system: SK-MEL-28 melanoma
SK-MEL-2 melanoma = system: SK-MEL-2 melanoma
EKVX NSCLC = system: EKVX NSCLC
SN12C renal = system: SN12C renal
UO-31 renal = system: UO-31 renal
TK-10 renal = system: TK-10 renal
ACHN renal = system: ACHN renal
CAKI-1 renal = system: CAKI-1 renal
A498 renal = system: A498 renal
MOLT-4 leukemia = system: MOLT-4 leukemia
CCRF-CEM leukemia = system: CCRF-CEM leukemia
LOX IMVI melanoma = system: LOX IMVI melanoma

Structure (SMILES)	growth (HCT-15 colon)	growth (HT29 colon)	growth (SNB-19 CNS)	growth (U251 CNS)	growth (PC-3 prostate)	growth (SK-MEL-5 melanoma)	growth (UACC-62 melanoma)	growth (SK-MEL-28 melanoma) [%]	growth (SK-MEL-2 melanoma)	growth (EKVX NSCLC)	growth (SN12C renal)	growth (UO-31 renal)	growth (TK-10 renal)	growth (ACHN renal)	growth (CAKI-1 renal)	growth (A498 renal)	growth (MOLT-4 leukemia)	growth (CCRF-CEM leukemia)	growth (LOX IMVI melanoma)
Clc1cc(Cl)c2nc(-c3ccc(-c4ccc(/C=N/NC5=NCCN5)cc4)s3)cn2c1	38%	35%	100%	87.2%	76.5%	88%	98.8%	99.7	106%	80.8%	92.5%	72%	110%	105%	91.9%	38%	73%	–	–
Cc1ccc(-c2cc3nc(C(Cl)Cl)nc(-c4ccccc4C)n3n2)cc1	33.2%	8.13% (active)	70.2%	46.3%	43.1%	82.6%	59.7%	89.1	94.5%	71.1%	86.7%	75.3%	54.8%	49.1%	48.1%	74.4%	62.9%	96.1%	–
Cc1ccc(-c2cc3nc(-c4ccccc4)nc(C(Cl)Cl)n3n2)cc1	-30.4% (active)	-47.1% (active)	-40.1% (active)	-83.5% (active)	-76% (active)	83.9%	-65.3% (active)	34.6	26.7%	-68% (active)	55.5%	-99.7% (active)	-97.9% (active)	-99.3% (active)	-86.4% (active)	-73.8% (active)	89.3%	–	–
Cc1nc2ncccc2nc1Nc1ccc(S(=O)(=O)Nc2cncs2)cc1	115%	101%	111%	97.7%	86.6%	101%	88.8%	–	103%	88.2%	82.7%	58.8%	101%	99.7%	84.1%	118%	99.4%	100%	83.5%
Cc1cc(N/N=C/c2nc(-c3ccccc3)oc2C)c2cc(Cl)ccc2n1	-83.3% (active)	-78.1% (active)	-31.2% (active)	-76.9% (active)	-61.1% (active)	20.4%	86.3%	–	110%	-59.4% (active)	-84.9% (active)	-99.2% (active)	-76.3% (active)	-80.1% (active)	14.4%	68.4%	-39.2% (active)	-34.6% (active)	-76.8% (active)
C/C=C(\C)C(C(=O)NC1CCCCC1)N(C(=O)C1CCc2cc(F)ccc2O1)c1ccc(Cl)cc1 (configuration not stated)	101%	98.7%	97.8%	102%	94.5%	97.2%	92.3%	–	103%	94.2%	106%	92.6%	96.2%	115%	–	109%	95.4%	101%	94.1%
NC(N)=N/N=C/c1ccc(-c2ccc(-c3cc(Cl)cc(Cl)c3)s2)cc1	-74.5% (active)	-74.9% (active)	40%	-84.1% (active)	-38.5% (active)	86.9%	48.2%	96.5	103%	96.1%	-53.8% (active)	72.2%	-68.8% (active)	-2.94% (active)	50%	73%	17.4%	–	–
CCN(CC)CCC(CNc1c2ccc(Cl)cc2nc2ccc(OC)cc12)c1ccccc1 (configuration not stated)	-18.4% (active)	-36.1% (active)	5.5% (active)	-59.1% (active)	17.6%	-97.9% (active)	-61.2% (active)	–	-71.2% (active)	52.1%	16.8%	-95.2% (active)	-11% (active)	-95% (active)	-40.5% (active)	88.8%	-7.09% (active)	0.732% (active)	-25.4% (active)
Cc1ccc(-c2csc(NC(=O)CCCCl)n2)cc1	95.1%	93.9%	86.5%	95.4%	95.4%	93.9%	88.6%	–	92.2%	–	89.2%	74.5%	98.8%	99.2%	91.6%	82.3%	79.1%	96.3%	98.3%
Brc1cccc(-c2cc(-c3ccc4c(c3)OCCCO4)[nH]n2)c1	29.7% [25 µM]	12.7% [25 µM]	72.2% [25 µM]	47.4% [25 µM]	55.9% [25 µM]	39.1% [25 µM]	60.2% [25 µM]	–	46.1% [25 µM]	54.7% [25 µM]	62.7% [25 µM]	60.1% [25 µM]	71.1% [25 µM]	75.8% [25 µM]	39.6% [25 µM]	70% [25 µM]	56.8% [25 µM]	57.5% [25 µM]	43.9% [25 µM]
COc1ccc(/C(C#N)=C/c2cc(OC)c(OC)c(OC)c2)cc1	31.1%	9.49% (active)	66.3%	34.4%	43.1%	14.8%	39%	52.1	–	–	58.4%	–	68.3%	49.4%	50%	33.6%	32.3%	26.8%	50.3%
NC(=S)N/N=C(/CCN1CCCC1)CC(C1=C(O)C2=CCCCC2OC1=O)c1ccccc1 (configuration not stated)	75.6%	36.2%	109%	88%	85.6%	98.3%	97.4%	99.6	93.2%	63.3%	85.3%	64.5%	120%	89.4%	98.6%	109%	64.8%	48.9%	–
O=C(O)C1CCCCN1c1nc(Cl)nc(Cl)n1 (configuration not stated)	102%	106%	102%	104%	99.3%	97.3%	99.8%	–	104%	99.8%	103%	98.1%	103%	113%	–	90%	104%	105%	95.8%
O=C(O)c1nc(-c2ccccc2)oc1N1CCOCC1	101%	108%	92.3%	90.9%	100%	105%	85.2%	–	97%	104%	99%	81.6%	91.9%	101%	92.2%	114%	105%	107%	108%
COc1ccc(Nc2ncccc2C(=O)NCc2cn(Cc3cccc(Oc4ccccc4)c3)nn2)c(OC)c1	26.1%	3.15% (active)	44.5%	30.2%	43.9%	23%	33.9%	–	–	46.5%	33.7%	48%	64.5%	48%	44.8%	-3.05% (active)	40%	–	48.4%
COC(=O)[C@]12CC[C@@H](C)[C@H](C)[C@@H]1C1=CC[C@@H]3[C@@]4(C)C(C=O)=C[C@@](C)(COC(=O)c5ccco5)[C@@H]4[C@H](O)C[C@@]3(C)[C@]1(C)CC2	-78.3% (active)	-64.4% (active)	7.8% (active)	-76.8% (active)	-8% (active)	-94.9% (active)	–	–	-44.4% (active)	-18.1% (active)	-19.7% (active)	-76.3% (active)	11.5%	-47.7% (active)	-6.76% (active)	-2.1% (active)	-0.738% (active)	-24.1% (active)	-91.4% (active)
CC(C)(C)n1cc(-c2ccnc(NCCCNS(=O)(=O)c3cccc(F)c3)c2)c(-c2cccc(O)c2)n1	-7.15% (active)	12.6%	75.7%	49.9%	32.9%	–	64.5%	47.2	61%	51.5%	59.7%	57.8%	97.9%	51.7%	56.2%	51.9%	33.4%	39.6%	-71.1% (active)
O=C1/C(=C/c2ccccc2)Oc2ccc(O)c(I)c21	94.5%	105%	99.1%	93%	89.6%	–	86.1%	112	95.3%	50.8%	85.7%	58.5%	181%	103%	78.6%	–	95.6%	94.7%	93.8%
